# DAX1 inh – DAX1 (NR0B1) inhibition, primary screen; HEK293T StAR-luciferase reporter, SF-1/DAX-1 repression relief; 370,000 compounds, 1.1% hits; AID 652010; inhibition, % at 6.8 µM;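 active = inhibition above the mean over all tested compounds plus 3 SD, cut at about 3.6% in these data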;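 also: 0% = DAX-1 cells with DMSO and 100% = cells lacking DAX-1 with DMSO; higher inhibition means more luminescence from relief of DAX-1 repression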
# ssDAF12 agonist – activates DAF-12 receptor from parasite S. stercoralis. HEK293 ssDAF-12/GRIP1 lit1-tk-luc reporter, luminescence; % of 3 µM dafachronic acid response. activation, % at 6.8 µM. 370,000 compounds, 1% hits;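 active = activation above the mean over all tested compounds plus 3 SD, cut at about 0.9% in these data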;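 also: 0% = DMSO-only wells and 100% = 3 µM delta7-dafachronic acid wells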
# SMARCA2 act – increases SMARCA2 function in MMTV reporter cells; activation, % at 9.1 µM; 370,000 compounds, 1% hits; MG213 cells, MMTV-luciferase reporter, dexamethasone, overnight; AID 652017; in the data active = activation above about 7.8%;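 also: 0% = vehicle wells and 100% = reference activator wells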
# hgDAF12 agonist – hgDAF-12 agonism, primary luciferase screen | HEK293 GAL4-hgDAF12 UAS-luciferase reporter, agonist luminescence; normalized to butyrate control | activation, % at 6.8 µM | 370,000 compounds, 1.8% hits;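 active = activation above a cutoff set at the mean of all screened compounds plus 3 SD, cut at about 10% in these data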;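 also: 0% = DMSO wells and 100% = sodium butyrate wells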
# hcDAF-12 act – activators of H. contortus DAF-12 nuclear receptor | HEK293 hcDAF-12 lit1-tk-luc reporter, luminescence; 0% DMSO, 100% Δ7-dafachronic acid | activation, % at 6.8 µM | 370,000 compounds, 1.4% hits;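 active = activation above the mean of all tested compounds plus 3 SD, cut at about 5.5% in these data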;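 also: 100% = response to 3 µM Δ7-dafachronic acid high control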
# DAX1 inh confirm – NR0B1 (human) inhibition, confirmation; inhibition, % at 6.8 µM; shares compounds with DAX1 inh; AID 652134; 2,400 compounds, 87% hits; HEK293T StAR-promoter luciferase reporter, SF-1/DAX-1 repression;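 active = inhibition above the average of every tested compound plus 3 SD, cut at about 3.8% in these data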;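 also: 0% = DAX-1 cells with DMSO and 100% = no DAX-1 control cells with DMSO; active compounds raise luminescence by relieving repression of the StAR reporter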
# SF1 AF2mut Luc – counter-screen for DAX1 inhibitors: nonselective inhibitors with SF-1 AF2 mutant; AID 652136; 2,400 compounds, 78% hits; inhibition, % at 6.8 µM; shares compounds with DAX1 inh; HEK293 StAR-luciferase, luminescence;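 active = inhibition above the mean of all tested compounds plus 3 SD, cut at about 3% in these data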;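 also: 0% = DAX-1 transfected cells with DMSO and 100% = cells without DAX-1 with DMSO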
# LXR ag – activates human LXR-beta, counter-screen for hcDAF-12 agonists; shares compounds with hcDAF-12 act; HEK293 Gal4-LXR tk-luc reporter, luminescence, 24 h; normalized: DMSO 0%, positive control 100%; activation, % at 6.8 µM; 3,400 tested, under 10 active;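 active = mean percent activation of the reporter above a cutoff set as the average over tested compounds plus their standard deviation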
# Target sequence (P55055 whole entry, looked up, the tested form may be a part): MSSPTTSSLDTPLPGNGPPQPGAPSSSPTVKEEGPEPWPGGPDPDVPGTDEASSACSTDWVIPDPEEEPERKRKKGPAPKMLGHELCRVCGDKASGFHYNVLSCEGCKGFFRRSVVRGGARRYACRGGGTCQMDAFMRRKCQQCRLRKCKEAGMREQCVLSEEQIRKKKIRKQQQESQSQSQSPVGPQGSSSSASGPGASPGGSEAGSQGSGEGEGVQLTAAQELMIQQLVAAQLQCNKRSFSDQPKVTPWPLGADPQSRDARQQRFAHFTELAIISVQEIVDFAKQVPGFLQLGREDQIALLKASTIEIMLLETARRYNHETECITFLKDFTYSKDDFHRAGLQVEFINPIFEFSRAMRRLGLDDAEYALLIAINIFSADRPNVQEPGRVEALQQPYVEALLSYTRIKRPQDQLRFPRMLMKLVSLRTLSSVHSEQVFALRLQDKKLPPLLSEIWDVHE
# hcDAF12 ag – hcDAF-12 agonism, confirmation assay; 3,400 compounds, 61% hits; AID 743032; shares compounds with hcDAF-12 act; HEK293 hcDAF-12 lit1-tk-luc reporter, luminescence; % of Δ7-dafachronic acid response; activation, % at 6.8 µM;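 active = mean activation across triplicate tests above the threshold derived from the earlier primary screen, cut at about 5.5% in these data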;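 also: 0% = DMSO only wells and 100% = 3 µM Δ7-dafachronic acid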
# hgDAF12 ag – confirmation of H. glycines DAF-12 agonists | shares compounds with hgDAF12 agonist | HEK293 GAL4-hgDAF12 luciferase reporter, agonist mode; percent of butyrate response | activation, % at 6.8 µM | 3,300 compounds, 80% hits | AID 743050;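 active = mean activation over triplicate wells above the hit cutoff derived from the earlier primary screen, cut at about 11% in these data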;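 also: 0% = DMSO low control and 100% = 2 mM sodium butyrate high control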
# LXRb DAF12 ctr – activates human LXR-beta, counter-screen for DAF-12 agonists; shares compounds with hgDAF12 agonist; HEK293 Gal4-LXR luciferase reporter, 24 h; activation, % at 6.8 µM; 3,300 tested, under 10 active;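 active = mean activation of the triplicate above a set limit carried over from the primary screen, none filed active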
# * hit, by the source's call; . = no result shown. Sampled rows, rich in hits. Any-hit rate of the full collection: about 4.2%.
SMILES,DAX1 inh,ssDAF12 agonist,SMARCA2 act,hgDAF12 agonist,hcDAF-12 act,DAX1 inh confirm,SF1 AF2mut Luc,LXR ag,hcDAF12 ag,hgDAF12 ag,LXRb DAF12 ctr
Cc1ccc(/C=N/N=C/c2ccc(C)s2)s1,5.1*,0,4,18*,9.1*,19*,7.7*,2,8.2*,21*,1
CN(C)CCNc1ncnc2c1sc1nc(N3CCCC3)c3c(c12)CC(C)(C)OC3,0,-2,4,2,-1,.,.,.,.,.,.
CCc1ccc(NC(=O)NC2CCCCCCC2)cc1,7.9*,1,6,17*,4,10*,5.4*,.,.,18*,1
Cc1ccc(C)c(NC(=O)c2ccc3ccccc3n2)c1,5.0*,2.6*,7,11*,17*,15*,10*,2,22*,.,.
C/C(=N\NC(=O)c1ccncc1)c1ccc(NC(=O)c2ccc(Cl)cc2)cc1,7.5*,0,5,17*,1,3,2.9*,.,.,4,0
COc1ccc2nc(NC(=O)C3CCCO3)sc2c1 (stereo unspecified),5.8*,0,4,15*,4,11*,6.1*,.,.,12*,1
CS(=O)(=O)n1nc(-c2ccccc2)nc1N,0,-1,-3,-1,1,.,.,.,.,.,.
COC(=O)[C@]12C[C@H](CC(=O)NCc3cccs3)C(=O)N(CCc3ccc(OC)c(OC)c3)C1=C[C@H](C(C)(C)C)O[C@@H]2C,1,-2,1,0,-2,.,.,.,.,.,.
Cc1cccc2cc3ccccc3nc12,0,-2,-3,2,0,.,.,.,.,.,.
COc1ccccc1C=C1CCc2ccccc2C1=O,8.6*,0,6,18*,7.2*,3.9*,1,2,7.5*,13*,1
Cc1ncc(C(=O)Nc2ccccc2)[nH]1,4.7*,1,8,21*,4,11*,6.9*,.,.,13*,0
COc1ccc(CN(CCN2CCOCC2)C(=O)c2cccc(F)c2)cc1OC,0,-1,-1,0,-3,.,.,.,.,.,.
CCN(CC)S(=O)(=O)c1cccc(C(=O)NC2=NCCS2)c1,0,0,-2,-2,-2,.,.,.,.,.,.
COc1cc(CCC(C)=O)ccc1OC(=O)c1c(-c2c(F)cccc2Cl)noc1C,0,-1,-4,-2,-3,.,.,.,.,.,.
O=C(Nc1ccc2ccccc2c1)c1ccccc1Cl,13*,2.3*,3,14*,9.3*,17*,9.2*,2,7.7*,22*,1
COc1ccc2oc(C(=O)Nc3nccs3)c(C)c2c1,12*,0,1,18*,8.2*,11*,7.7*,2,10*,23*,1
Cc1ccc(Nc2nc3ccccc3s2)cc1,4.7*,2.4*,6,26*,9.7*,15*,7.3*,2,7.9*,24*,1
O=C(Nc1ccc(F)cc1)OCc1cn(Cc2ccc(C(F)(F)F)cc2)nn1,0,-1,-2,-2,-3,.,.,.,.,.,.
N#Cc1c(N)[nH]c(C(=O)c2ccccc2)c1-c1ccc(Br)cc1,0,0,-2,-2,0,.,.,.,.,.,.
O=C(N/N=C/c1cccc(O)c1)c1ccc2c(c1)OCCO2,19*,1.1*,6,18*,13*,17*,9.4*,2,8.5*,18*,1
Cc1ccc(S(=O)(=O)Nc2nc3ccccc3s2)cc1,0,0,1,2,3,.,.,.,.,.,.
O=C(/C=C/c1cccs1)N1CCc2ccccc21,7.3*,3.6*,1,28*,20*,19*,8.4*,2,21*,.,.
O=C1C(=Cc2ccc(Cl)cc2)CCc2ccccc21,7.4*,-1,4,15*,3,7.4*,3.3*,.,.,3,1
CC(C)C[C@H]1COc2cc(N3CCC[C@@H]3CO)ccc2S(=O)(=O)N1,-2,1,4,1,2,.,.,.,.,.,.
CC1CCc2c(sc(NC(=O)C3=COCCO3)c2C(N)=O)C1 (stereo unspecified),5.7*,1.4*,6,15*,8.7*,12*,6.5*,1,5,19*,1
SMILES,DAX1 inh,ssDAF12 agonist,SMARCA2 act,hgDAF12 agonist,hcDAF-12 act,DAX1 inh confirm,SF1 AF2mut Luc,LXR ag,hcDAF12 ag,hgDAF12 ag,LXRb DAF12 ctr
O=C(C[C@@H]1CC[C@H](NC(=O)Cc2ccccn2)[C@@H](CO)O1)NCCc1ccccc1,2,-1,-3,2,-1,.,.,.,.,.,.
COc1ccc(C(=O)NC2=Nc3ccccc3N=C(C)C2c2ccccc2)cc1 (stereo unspecified),9.6*,0.9*,-1,59*,8.9*,23*,19*,0,1,39*,0
COc1ccccc1OCCNC(=O)c1ccc2c(c1)OCCO2,7.8*,0,2,17*,5,8.9*,6.0*,.,.,14*,1
COc1ccccc1Cc1c(C2CCCCC2)nc2c(C)cc(Br)cn12,-1,-1,-5,-1,0,.,.,.,.,.,.
Cn1c(CCc2ccc(N)cc2)nc2ccccc21,6.1*,-1,4,15*,2,9.5*,5.0*,.,.,14*,1
COc1ccc(C(=O)/C=C/Nc2cccc(O)c2)cc1,6.0*,1.2*,7,19*,8.2*,14*,8.1*,2,12*,27*,2
COC(=O)[C@]12C[C@H](CC(=O)N3CCOCC3)C(=O)N(Cc3ccc4c(c3)OCO4)C1=C[C@H](C(C)(C)C)O[C@@H]2C,-1,-1,-1,1,-1,.,.,.,.,.,.
O=C(/C=C/c1ccc(Cl)c(Cl)c1)N1CCc2ccccc21,1,-1,3,10,2,.,.,.,.,.,.
